Source: PubChem
GLS inhibitor: blocks human kidney-isoform glutaminase activity. O94925. GLS enzymatic activity, qHTS titration. Potency, µM (doses to about 45.5 µM), usual class: inhibitors. hit rate 0.21% among 410,000. AID 624170
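hKGA in 45 mM KH2PO4 pH 8.2, 0.02% Tween-20 with pin-transferred compounds; 1 mM L-glutamine (stock) plus glutamate oxidase/HRP/Amplex Red coupling added. Fluorescence read initially and after 30 min at RT.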
G9a inh: G9a (human) methyltransferase inhibition; hit rate 8.8% among 350,000; Potency, µM (doses to about 102 µM), most hits filed as inhibitors; Q96KQ7; G9a H3K9 monomethylation, AlphaScreen, 2 h; AID 504332; further: nearly all actives have a fitted effect of over 75% in size
Target sequence (Q96KQ7 913-1193 limits assumed): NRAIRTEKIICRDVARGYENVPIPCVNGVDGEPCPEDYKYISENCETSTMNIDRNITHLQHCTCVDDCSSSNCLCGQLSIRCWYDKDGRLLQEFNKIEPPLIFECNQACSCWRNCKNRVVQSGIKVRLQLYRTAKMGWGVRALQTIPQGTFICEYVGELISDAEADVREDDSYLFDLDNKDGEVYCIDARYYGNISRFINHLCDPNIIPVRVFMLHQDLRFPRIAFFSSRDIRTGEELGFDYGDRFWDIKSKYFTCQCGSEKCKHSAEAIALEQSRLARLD
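Methyltransferase reactions run at room temperature for 2 h (20 nM enzyme, 500 nM biotin-H3K9 peptide, 20 uM SAM) after a 15 min compound preincubation; product detected by AlphaScreen beads and anti-H3K9me1 antibody.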
HP1b chromo inh: inhibitors of HP1-beta chromodomain binding to methylated histone tails | P83916 | AlphaScreen HP1-beta / biotin-H3K9me3 peptide binding | Potency, µM (titrated, usually from 114 µM), usual class: inhibitors | hit rate 0.56% among 390,000; further: nearly all actives have a fitted effect of over 70% in size
Target sequence (P83916 whole entry, looked up): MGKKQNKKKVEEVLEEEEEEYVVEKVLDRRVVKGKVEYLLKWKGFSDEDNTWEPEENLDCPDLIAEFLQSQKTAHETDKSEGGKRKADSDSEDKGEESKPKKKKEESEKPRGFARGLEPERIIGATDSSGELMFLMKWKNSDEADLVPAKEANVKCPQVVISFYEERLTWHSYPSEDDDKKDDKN
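Compound inhibition of the preformed complex between 50 nM HP1-beta and 50 nM biotinylated H3K9me3 peptide was read by AlphaScreen. Buffer was PBS pH 7.4 with 0.01% Tween-20. Incubations ran 30 min at room temperature, with 10 ug/mL donor/acceptor beads.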
JMJD2A Tudor: inhibitors of human JMJD2A Tudor domain; AlphaScreen JMJD2A-Tudor / H3K4me3 peptide binding; Potency, µM (highest dose often 114 µM), hits mostly inhibitors; O75164; hit rate 4.4% among 390,000; further: nearly all actives have a fitted effect of over 50% in size
BAZ2B block: BAZ2B (human) inhibition; Q9UIF8; AlphaScreen BAZ2B-H3K14Ac peptide displacement; Potency, µM (series often up to 114 µM), actives largely listed as inhibitors; hit rate 4.4% among 360,000; AID 504333; further: nearly all actives have a fitted effect of over 60% in size
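BAZ2B (50 nM) with biotin-H3(5-23)K14Ac peptide (50 nM) in PBS pH 7.4, 0.01% Tween-20, preformed 30 min, then compound 30 min at room temperature; top concentration 110uM. AlphaScreen streptavidin donor/nickel chelate acceptor beads (10 ug/mL final), 20 min dark, signal read.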
A number is an active result; . = inactive; ? = inconclusive; / = not tested or not shown; ! = not active in a repeat; [ ] = remark or other dose. Most compounds without a hit are left out; they make up all but 10% or so of the library. The call rests on the fitted dose curve; in most records, active means well fitted curve in the direction sought with a large enough effect; inconclusive means small, poorly fitted or top-dose-only effect, or another doubt; inactive means no such curve, though single readings can be large; an effect the other way counts as inactive or inconclusive.

SMILES	GLS inhibitor	G9a inh	HP1b chromo inh	JMJD2A Tudor	BAZ2B block
c1cncc(-c2nc(-c3ccc4c(c3)OCO4)cs2)c1	.	.	.	.	.
Cc1ccc(C(=O)/C=C/C(=O)c2ccc(C)cc2)cc1	2.8µM	1.6µM	?	.	.
CCOc1ccc(-c2nc(CN(Cc3ccccc3)C[C@@H]3CCC(=O)N3)c(C)o2)cc1	.	45µM	.	.	?
COc1ccc(NC(=O)CCN2C(=O)C3CC=C(Cl)CC3C2=O)cc1 (centres undefined)	.	.	.	.	.
C=CCn1c(-c2ccc(OC)cc2)nc2nc3ccccc3nc21	.	.[2.33 µM]	.	.	.
COc1ccc(C(CNC(=O)c2cc(S(=O)(=O)N3CCCCC3)ccc2C)N2CCCC2)cc1 (centres undefined)	.	/	.	.	/
O=S(=O)(c1cccs1)N1CCN(c2ccc(O)cc2)CC1	?	35µM	.	.	.
O=C(O)c1ncn(Cc2ccccc2)c1C(=O)O	.	10µM	.	6.3µM	32µM
CCC1CCCCN1C(=O)CSc1nc2c(cnn2-c2ccc(C)cc2)c(=O)[nH]1 (centres undefined)	.	56µM	.	.	.
Cc1ccc(C)n1-c1ccc(C(=O)NCc2ccncc2)cc1	.	.	.	?	/
CCc1ccccc1N(CC(=O)NCc1ccco1)C(=O)CCC(=O)Nc1ccccn1	.	.	.	.	.
Cc1cccc(C)c1NC(=O)C(c1ccccc1)N1CCC2(CC1)OCCO2 (centres undefined)	.	/	.	.	/
CCOC(=O)c1ccc(N2C(=O)c3n[nH]c(-c4ccco4)c3C2c2cccc([N+](=O)[O-])c2)cc1 (centres undefined)	.	?	?	?	11.2µM
O=C(NNc1nc2c(F)cc(F)cc2s1)C1COc2ccccc2O1 (centres undefined)	.	.	.	.	.
O=C(O)c1cccc(Nc2nc(-c3ccccc3)nc3ccccc23)c1	.	56µM	.	.	?
O=S(=O)([O-])CCC[n+]1ccc(Oc2ccccc2)cc1	.	28µM	.	.	.
COc1ccc(OCC(=O)NNC(=O)c2cccnc2)cc1	.	.[2.33 µM]	.	.	?
COc1cc(NC(c2ccccc2)c2ccccc2)cc(OC)c1OC	.	39.8µM	.	.	44.7µM
COc1cc2[nH]c(=S)nc(NCc3ccc(Cl)cc3)c2cc1OC	.	.[2.33 µM]	.	.	.
Cc1cc(C)n(-c2nc3ccccc3nc2Nc2ccc3c(c2)OCO3)n1	.	.	.	.	.
CCOC(=O)N1CCN(CCC(=O)c2ccc(OC)cc2)CC1	.	10µM	.	.	.
COc1ccc(C(=O)Nc2ccc(S(=O)(=O)Nc3nccnc3OC)cc2)cc1	.	.	.	.	.
COc1cc(O)c(C(CC(=O)N2CCCC(C)C2)c2ccc(N(C)C)cc2)c(OC)c1 (centres undefined)	.	?	?	40µM	50µM
CC1(C)CC(NC(=S)Nc2ccc(S(N)(=O)=O)cc2)CC(C)(C)N1	.	50µM	.	.	.
CCCCOC(=O)CCc1c(C)[nH]c(=S)[nH]c1=O	.	.[0.501 µM]	.	.	.
SMILES	GLS inhibitor	G9a inh	HP1b chromo inh	JMJD2A Tudor	BAZ2B block
C=CCn1c(-c2ccncc2)n[nH]c1=S	.	/	.	15.8µM	?
CCCOc1ccc(/C=C/C(=O)Nc2sc(C)c(C)c2C(=O)OCC)cc1OC	.	3.2µM	?	79µM	.
Cc1ccccc1C(=O)NC(CC(C)C)C(=O)NN1C(=O)c2ccccc2C1=O (centres undefined)	.	.	.	.	.
Cc1nc(-c2cccc(NC(=O)c3cccc(S(=O)(=O)N4CCCC4)c3)c2)cs1	.	10µM	.	.	.
Cc1cccc(N2CCN(C(=S)c3ccc(-c4ccccc4[N+](=O)[O-])o3)CC2)c1	.	11.2µM	15.8µM	8.91µM	10µM
Cc1nc(SCC(=O)NC2(C#N)CCCC2)n(CC(C)C)c1C	.	40µM	.	.	.
CCn1c(SCC(=O)N/N=C/c2ccc(C)o2)nnc1-c1ccc(C)cc1	.	44.7µM	.	?	.
